VDR inhibitor: inhibitors of human vitamin D receptor; Potency, µM, for the others: max response, negative = inhibition, actives largely listed as inhibitors; VDR-SRC2-3 peptide fluorescence polarization, 2 h; actives 0.93% (n = 400,000); P11473; note: potency is the fitted concentration of half-maximal effect; % is set by controls: 0 for no effect and ±100 for the full control effect
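FP read-out; VDR + SRC2-3 coactivator peptide; 23 nl compound by pintool; 2 h RT incubation; reagents held at 4 deg C, protected from light.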
PI5P4Ka inh: blocks human PI5P4K alpha kinase activity | actives 1.2% (n = 330,000) | max response, % | PI5P4Kalpha enzyme, ADP-Glo luminescence, 60 min; stronger effect = lower value; active = max response of -50% or lower; inconclusive = between -30% and -50%; inactive = -30% or higher; note: value at the top dose of about 77 µM; % is set by controls: 0 for no effect and ±100 for the full control effect
Target sequence (P48426 whole entry, looked up): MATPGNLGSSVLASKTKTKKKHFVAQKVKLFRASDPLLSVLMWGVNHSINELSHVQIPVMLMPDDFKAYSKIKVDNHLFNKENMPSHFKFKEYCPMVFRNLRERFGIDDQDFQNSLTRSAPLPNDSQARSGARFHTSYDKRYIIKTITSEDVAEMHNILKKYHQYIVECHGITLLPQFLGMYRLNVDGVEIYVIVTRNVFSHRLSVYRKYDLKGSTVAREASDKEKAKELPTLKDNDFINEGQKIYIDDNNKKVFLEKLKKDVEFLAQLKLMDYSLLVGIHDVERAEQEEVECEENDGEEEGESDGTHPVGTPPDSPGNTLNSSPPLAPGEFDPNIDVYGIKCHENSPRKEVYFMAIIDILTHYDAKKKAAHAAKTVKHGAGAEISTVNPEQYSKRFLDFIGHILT
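Reactions run in 0.038 M HEPES pH 7.4, 0.28 mM EGTA, 0.1% CHAPS and 5% DMSO, with PI5P4Kalpha, substrate, compound and 5 microM ATP final, one hour at room temperature. Readout is ADP-Glo luminescence.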
TCR activator: T cell receptor activation; primary human leukocytes, anti-CD3, IL-2 HTRF, 48 h; Potency, µM (top dose mostly 9.22 µM), for inactives: at the highest dose activation of IL-2 secretion, actives largely listed as activators; 330,000 tested, under 10 active; note: % of control where 0% means no effect
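Primary human leukocytes incubated 48 hr with anti-CD3 beads plus compound, without co-stimulation. Secreted IL-2 measured by HTRF (europium cryptate/d2 anti-IL-2 pair, 320 nm excitation, 665 nm emission).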
PLK1 PBD block: blocks phosphopeptide binding to human PLK1 polo-box domain; P53350; Plk1 PBD binding of FITC phosphopeptide, fluorescence polarization; Potency, µM, for the others: max response, negative = inhibition, hits mostly inhibitors; actives 2.8% (n = 360,000); note: potency is the fitted concentration of half-maximal effect; series mostly up to about 57 µM; % is set by controls: 0 for no effect and ±100 for the full control effect; nearly all actives have a fitted effect of over 65% in size
WRN helicase inh: inhibitors of human WRN helicase. Q14191. WRN helicase unwinding, fluorescent forked duplex, kinetic. Potency, µM (series often up to 114 µM), inactives show at the top dose activity change, negative = inhibition, usual class: inhibitors. actives 0.46% (n = 360,000). AID 651768; note: potency is the fitted concentration of half-maximal effect; % is set by controls: 0 for no effect and ±100 for the full control effect; nearly all actives have a fitted effect of over 55% in size
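WRN at 20 nM final preincubated with compound 15 min at room temperature; reaction started with 100 nM fluorophore/quencher forked duplex oligonucleotide and 2 mM ATP final. Unwinding followed kinetically by red fluorescence (ex 525, em 598 nm).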
FEN1 inhibitor: human FEN1 inhibition; P39748; Recombinant FEN1 flap cleavage, fluorescence, 15 min; Potency, µM (highest dose often 114 µM), for inactives: at the highest dose activity change, negative = inhibition, hits mostly inhibitors; actives 0.35% (n = 390,000); AID 588795; note: potency is the fitted concentration of half-maximal effect; % is set by controls: 0 for no effect and ±100 for the full control effect; nearly all actives have a fitted effect of over 65% in size
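Compounds are tested as a concentration series against 10 nM FEN1; after a 15 min room-temperature preincubation, 50 nM substrate starts cleavage, with plate reads at 0 and 15 min. Normalized responses are fitted by a Hill equation.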
An asterisk follows results filed as active; u = inconclusive; x = no result given; ! = not active in a repeat; [ ] = dose if it differs, or a comment. The list is not random: actives were taken first. Their share in the collection is about 3.7%. Unless noted, calls come from the whole dose curve; as a rule, active = well fitted curve in the direction sought with a large enough effect; inconclusive = small, poorly fitted or top-dose-only effect, or another doubt; inactive = no such curve, though single readings can be large; an effect the other way counts as inactive or inconclusive.

SMILES | VDR inhibitor | PI5P4Ka inh | TCR activator | PLK1 PBD block | WRN helicase inh | FEN1 inhibitor
COc1ccc(-n2c(=O)c3sc4ccccc4c3n(Cc3ccccc3)c2=O)cc1 | 17% | x | x | x | x | 1%
CSc1ccc(C=NNc2ccc(S(=O)(=O)Nc3ccccc3C(=O)O)cc2[N+](=O)[O-])cc1 | -27% | -53* | 9% | u | u | -5%
CCCCC(=O)N(c1ccc(C(=O)O)cc1)c1nc(-c2ccc(Cl)cc2)c(CC)s1 | -18% | -4 | 7% | 27µM* | 0% | 18%
COc1cccc(C(=O)NCc2nnc(SCC(=O)Nc3nccs3)n2-c2ccccc2)c1 | -21% | 2 | 2%[46.1 µM] | -5% | 0% | 22%
CCOc1ccc(CCNS(=O)(=O)c2cnc[nH]2)cc1OCC | 10% | 2 | 0% | 27µM* | 4% | -12%
COc1ccc(/C=C/C(=O)Nc2cc(S(=O)(=O)N3CCCCC3)ccc2N2CCCCC2)cc1OC | 9% | 2 | -1%[46.1 µM] | -5% | 11% | 1%
COc1ccc(OC)c(C(=O)c2ccc(C(=O)c3cc(OC)ccc3OC)cc2)c1 | 6% | x | x | 0% | -4% | 10%
Cc1ccc(OC(C)C(=O)N2CCN(c3ccccn3)CC2)cc1 (stereo unspecified) | -24% | u | 2% | 27µM* | -3% | 3%
O=C(CCCOc1ccc(Cl)cc1Cl)n1nnc2ccccc21 | 71µM* | 0 | -5%[46.1 µM] | 8.4µM* | 7% | 6%
NC(=O)C1CC(=O)N(c2ccc(OCc3ccc(Cl)cc3)cc2)C1 (stereo unspecified) | u | -19 | 0% | 6µM* | 2% | -27%
CCOc1cc(C(=O)Nc2cc3c(cc2N2CCOCC2)n(C)c(=O)n3C)cc(OCC)c1OCC | -29% | -1 | 3% | 13µM* | -5% | -8%
Cc1ccc(-n2nc(C)c3nc(CCC(=O)Nc4cccc(C)c4C)c(=O)n(C)c32)cc1 | 5% | x | x | x | x | 9%
CC(C)(C)NCC(O)COCc1ccc(Cl)cc1 (stereo unspecified) | -18% | -12 | 1% | 24µM* | 10% | -1%
OCCCNCc1ccc(Cl)cc1Cl | 9% | -4 | 2% | 30µM* | 3%[57.1 µM] | 1%
CCn1c(C)nc2cc(C(=O)NNC(=O)c3ccc(Cl)nc3)ccc21 | 18% | 14 | 6% | -3% | 6%[57.1 µM] | 5%
NC(=S)N=Nc1c(O)n(Cc2ccccc2)c2ccccc12 | -1% | 2 | -5%[46.1 µM] | -6% | -4% | -1%
CCCn1c(SCC(=O)N2CCCC(C)C2)nnc1-c1cccnc1 (stereo unspecified) | -13% | -6 | -2% | 30µM* | 8% | 3%
CCCS(=O)(=O)Nc1ccc(N2CCCCC2)c(S(=O)(=O)Nc2ccccc2OC)c1 | -21% | -6 | 2% | 24µM* | -16% | 8%
O=C(CCC(=O)N1CCSc2ccccc21)Nc1ccc(Cl)cc1 | 13% | x | x | x | x | 1%
COC(=O)C1(C(=O)OC)CC2=C[C@H](CC2=O)Cc2ccccc2[C@@H]1C[N+](=O)[O-] | 50µM*! | x | x | x | x | x
CCOc1ccc(NS(=O)(=O)c2ccc(NC(=S)NC(C)=O)cc2)cc1 | 14% | 1 | 8% | -14% | 3% | -1%
Cc1c(Cl)cccc1S(=O)(=O)N1CCC(C(=O)NNC(=O)C2CC2)CC1 | 24% | 1 | 1% | 24µM* | 0% | 2%
Cc1ccc(-c2nnn(CC(=O)NCC3CC3)n2)o1 | 13% | 1 | 4% | -5% | -6% | -3%
FC(F)(F)c1cc(NC(=S)NC23CC4CC(CC(C4)C2)C3)cc(C(F)(F)F)c1 | 1% | x | x | x | x | x
Cn1c(=O)c(=O)n(C)c2cc(N3CCOCC3)c(NS(=O)(=O)c3ccc(F)c(Cl)c3)cc21 | -25% | 1 | 1% | -14% | -7% | -22%
SMILES | VDR inhibitor | PI5P4Ka inh | TCR activator | PLK1 PBD block | WRN helicase inh | FEN1 inhibitor
C=C1c2cccc(C(F)(F)F)c2O[C@H](C(=O)OCC)C1OC (mixture of isomers) | -3% | x | x | x | x | x
CC(=O)Oc1ccc2c(c1)Oc1cc(OC(C)=O)ccc1C21OC(=O)c2ccccc21 | -12% | -7 | -9%[46.1 µM] | 6.7µM* | -18% | 3%
NNC(=O)c1nn(-c2ccc(Cl)cc2)cc1O | u | u | -1% | 17µM* | -12% | -7%
O=C(c1ccc(-c2cccc(Cl)c2Cl)o1)N1CCOCC1 | -9% | -9 | 2% | -14% | -7% | -11%
Cc1cc(NC(=O)c2ccccc2F)ncc1NC(=O)c1cccs1 | -26% | u | 1% | 8.4µM* | -13% | 6%
CO/N=C(\C(=O)N[C@@H]1C(=O)N2C(C(=O)O)=C(COC(C)=O)CS[C@H]12)c1csc(N)n1 | 71µM* | x | x | x | x | u
Cc1cccc(CNS(=O)(=O)c2ccc(-c3ccc(=O)[nH]n3)s2)c1 | -30% | 1 | -6% | 24µM* | -10% | -6%
Cc1cc(Nc2cc(Cl)ccc2C)n2nc(Cc3ccccc3)nc2n1 | 1% | x | x | x | x | 14%
C/C=C/COc1nc2c(c(=O)n(C)c(=O)n2C)n1C | -15% | u | -5%[46.1 µM] | 3µM* | 6% | -2%
COc1cc(C)ccc1OCCOc1cc(C)ccc1Cl | -6% | 1 | 2% | 24µM* | 4% | -3%
Cc1ccc(CNC(=O)CCCCCn2c(=O)c3sccc3n(CC(=O)N3CCCCC3C)c2=O)cc1 (stereo unspecified) | 10% | x | x | x | x | 0%
O=C(Nc1ccc(Cl)cc1N1CCOCC1)C1CCCCC1 | -12% | -6 | 1% | -10% | 2% | -5%
O=C(CCc1ccc(S(=O)(=O)NC2CCCCC2)cc1)Nc1ccccc1 | -12% | -12 | 5% | 27µM* | 7% | 1%
N#CC1=C2SCN(C3CCCCC3)CN2C(=O)CC1c1ccc(Cl)cc1 (stereo unspecified) | 22µM* | x | x | x | x | u
CCOc1cc(/C=C2/C(=N)N3OC(C)=CC3=NC2=O)ccc1OCCOc1ccccc1 | -18% | -2 | -1% | 1% | -4% | -9%
CCC1(c2ccc(O)cc2)NC(=O)N(C)C1=O (stereo unspecified) | 16% | x | x | x | x | x
O=[N+]([O-])c1ccc(NNC(=S)Nc2ccccc2)cc1 | 45µM* | u | -1% | u | -2% | -15%
Nc1ccn([C@@H]2O[C@H](CO)[C@H](O)C2(F)F)c(=O)n1 | -10% | x | x | x | x | x
c1ccc(CNc2nc(-c3ccc4c(c3)OCO4)nc3ccccc23)cc1 | 45µM* | x | x | x | x | x
O=c1[nH]c(Cc2ccc(F)cc2)nc2scc(-c3ccc(F)cc3)c12 | u | 1 | -14%[46.1 µM] | 6µM* | -25% | 6%
O=C1NN(c2ccccc2)C(=O)/C1=C/c1coc2ccccc2c1=O | 40µM* | -64* | 2%[46.1 µM] | u | u | 0%
